100 compounds from PubChem BioAssay AID847 (SRMLSC, 2007) can be followed below.

Out of some 41,000 compounds screened, about 190 (0.46%) were called active. Only a selection was taken, and actives are over-represented in it overall. A number with no mark means an inactive call.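 The calls were made as follows: active = viability at or below the median of all test compounds minus 3 SD, in both replicates if run twice (cut at about 45% in these data); inconclusive = duplicate replicates that disagree with each other; inactive = viability above that cutoff in every replicate.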

A short description of this test: SK-BR-3 proliferation inhibitors, primary screen, cell-based, human, 24 h (AID 847).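 Also: 100% = median untreated cell wells and 0% = median positive control drug.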 The note with it: SK-BR-3 viability, CellTiter-Glo ATP luminescence, at 10 µM, active compounds read low.
As for `CCOC(=O)c1ccccc1NC(=O)CC1Nc2ccccc2NC1=O` (stereo not given), the viability (commonly a read-out of living cells in per cent, often relative to untreated cells) was 47.2%. As for `COc1ccccc1-n1nnnc1S(=O)(=O)Cc1ccc(Cl)cc1`, the figure is 95.1%; as for `CC(=O)CCS(=O)(=O)c1ccc(C)c(C)c1`, 73.8%; as for `O=C(Oc1ccccc1)c1ccc2nccnc2c1`, 80.4%. Under `C[C@H](NC(=O)OC(C)(C)C)c1nnc(SCC(=O)Nc2ccc(Br)cc2)o1` stands 91.1%; under `Cn1c(SCC(=O)Nc2cccc(NC(=O)c3cccs3)c2)nnc1-c1ccncc1`, 91.4%.

In the case of `Fc1ccc(OCc2nn3c(Cn4nnc5ccccc54)nnc3s2)cc1`, the viability was 59.8%. On to `O=C(Nc1ccon1)c1sc2ccccc2c1Cl`, for which the viability was 122%. Under `Cc1ccccc1NC(=O)c1cnn(-c2ccccc2)c1NC(=O)c1ccco1` stands 117%; under `O=C(NCc1cccs1)C1CCN(S(=O)(=O)c2ccc3c(c2)OCCO3)CC1`, 95.3%; under `Cc1cc(N2CCN(Cc3ccc4c(c3)OCO4)CC2)n2ncnc2n1`, 88.1%.

On to `CCOC(=O)Cc1csc(NC(=O)CSc2nc(C)cc(=O)[nH]2)n1`, for which the viability is 43.4% (active). Under `O=C(OC(C(=O)NC1CCCC1)c1ccc(F)cc1)c1ccno1` (stereo not given) stands 107%; under `c1ccc(-c2nnc(SCc3nc4ccccc4[nH]3)o2)cc1`, 70.7%.

Turning to `CCCCOc1ccc(NC(=O)CSCC(=O)OCC)cc1`, the viability is 97.7%. For the compound `Cc1ccc2cc(C#N)c(SCC(=O)NCC3CCCO3)nc2c1C` (stereo not given), the viability was 82.7%. As to `O=C(Nc1ccc2c(c1)nc1n2CCCCC1)c1cc(S(=O)(=O)N2CCOCC2)ccc1Cl`, the viability was 69%.

As for `O=C(c1cccs1)N1CCN(C(=O)N2CCOCC2)CC1`, the viability was 119%. Under `Cc1ccc2nc(NC3=NCN(CCc4ccccc4)CN3)nc(C)c2c1` stands 95.4%; under `COc1ccc2[nH]c3ccc(OC)cc3c2c1`, 89.2%; under `CC(=O)N1CCC(C(=O)Nc2nc(-c3ccccc3)ns2)CC1`, 96.3%. Under `Cc1ccc(C)c(NC(=O)C2CCCN2C(=O)OC(C)(C)C)c1` (stereo not given) stands 102%; under `CCS(=O)(=O)n1nc(-c2ccc(OC)cc2)nc1SC`, 101%.

As to `c1ccc(-n2ncc3c(N4CCCC4)ncnc32)cc1`, the viability was 86.5%. As for `CS(=O)(=O)N1CCN(C(=O)c2cc3ccccc3oc2=O)CC1`, the figure is 82.4%; as for `c1cnc(NC2C3CC4CC(C3)CC2C4)nc1` (stereo not given), 98.3%; as for `CC1(C)NC(=O)N(CCOc2cccc(Oc3ccccc3)c2)C1=O`, 94.6%. With `CCOC(=O)Cc1csc(NC(=O)C(C)(C)C)n1`, the viability was 89.5%.

Regarding `O=C(Nc1cccc(C(=O)N2CCCC2)c1)c1ccccc1`, the viability is 91.4%. As for `CCCc1[nH]nc2c1C(C1CC=CCC1)C(C#N)=C(N)O2` (stereo not given), the figure is 96.8%; as for `Cc1cc(C(F)(F)F)c(C#N)c(SCC(=O)NC2CC2)n1`, 109%. As for `O=C(Nc1nc2cc3c(cc2s1)OCCO3)c1cccc(S(=O)(=O)N2CCOCC2)c1`, the figure is 79.5%; as for `C=CCC(NCCCO)c1cccc(OC)c1OC` (stereo not given), 107%; as for `COc1ccc(C(=O)N2CCC(C(=O)Nc3cccc(C)c3)CC2)cc1OC`, 106%.

As to `COc1ccc(Br)cc1/C=N/n1c(C)nnc1C`, the viability was 96.9%.

On to `Cn1nnnc1SCC(=O)N1CCN(Cc2ccccc2)CC1`, for which the viability was 103%. As for `Cc1nc(N2CCCC2C(=O)O)c2oc3ccccc3c2n1` (stereo not given), the viability is 101%. As for `COc1ccc(S(=O)(=O)N2CCOCC2)cc1C(=O)Nc1nc2ccccc2s1`, the figure is 87.8%. As for `O=C(O)c1ccc(F)c(S(=O)(=O)Nc2ccccc2)c1`, the figure is 99.6%; as for `COc1ccc(N2CCN(CCNC(=O)c3nnc(Cc4c(F)cccc4Cl)o3)CC2)cc1`, 75%. As for `Cc1cc(=O)[nH]c(SCC(N)=O)c1C#N`, the figure is 121%; as for `CC1Cc2ccccc2N1C(=O)CSc1nnc(-c2ccc(S(=O)(=O)N3CCCCC3)cc2)o1` (stereo not given), 96%. For the compound `CCN(CC)P(=O)(/C(Cl)=C\Nc1c(C)n(C)n(-c2ccccc2)c1=O)N(CC)CC`, the viability is 104%. Under `CCOc1ccc2nc(NCCNS(=O)(=O)c3ccccc3)c(C#N)cc2c1` stands 73.4%; under `CCS(=O)(=O)NCCc1ccc(OC)c(OC)c1`, 85.1%; under `Cc1nc2nc(COc3ccccc3)[nH]n2c(=O)c1Cc1ccccc1`, 85.2%.

With `Cc1cc(C)n2nc(C(=O)Oc3ccc4c(c3)OCO4)nc2n1`, the viability is 86.1%. Under `Cc1nc(NCCN)c(C#N)c2c1COC(C)(C)C2` stands 85.4%; under `O=C1NC(c2cc3c(cc2Cl)OCO3)Oc2ccccc21` (stereo not given), 110%. Under `CCOC(=O)CCc1c(C)c2ccc(OCc3nn[nH]n3)c(C)c2oc1=O` stands 91.2%. Turning to `CN1CCN(C(=O)C2C3C=CC(C3)C2C(=O)O)CC1` (stereo not given), the viability is 109%. As for `CC(=O)Oc1cccc(N2C(=O)C3CC=C(Cl)CC3C2=O)c1` (stereo not given), the figure is 73.3%. Under `COc1ccc(OC)c(NC(=O)CSc2nc(N)c(-c3ccccc3)c(=O)[nH]2)c1` stands 98.9%; under `Cc1ccc2[nH]c(=O)c(COC(=O)c3ccccn3)cc2c1`, 100%; under `O=C(Cn1c(-c2ccc(Cl)cc2)noc1=O)N1CCN(c2ccccc2F)CC1`, 88.1%. Take `COC(=O)C1(S(=O)(=O)C2(C(=O)OC)CCCC2)CCCC1`: the viability was 105%. For `O=C(CSc1nnnn1-c1ccc2c(c1)CCC2)Nc1ccc2c(c1)OCCO2`, the viability was 86.1%.

In the case of `CC(C)OC(=O)c1sc2nc3c(cc2c1N)C(=O)CCC3`, the viability was 70.8%. Under `Cc1ccc(NC(=O)Cn2nc(C)c3ccccc3c2=O)c(C)c1` stands 112%; under `O=C(NC1CCCC1)c1ccc(Br)s1`, 90.4%; under `COc1cc(C(=O)Nc2nccs2)cc(OC)c1OC`, 98.8%. Under `COCCCNC(=O)COc1cc(C)c(Cl)c(C)c1` stands 104%.

On to `COc1cc(OC)cc(C(=O)NCCSCc2ccco2)c1`, for which the viability was 80.3%.

Regarding `c1ccc2c(NCC3CCCO3)nc(-c3ccncc3)nc2c1` (stereo not given), the viability is 101%.

Take `COC(=O)COc1ccc2oc(=O)cc(C)c2c1`: the viability was 87%. Under `CC(=O)CSc1nnc(CSc2ncccn2)n1C1CCCCC1` stands 77.2%; under `Cc1cc(C)c2cc(CN(Cc3cccs3)Cc3nnnn3CC3CCCO3)c(=O)[nH]c2c1` (stereo not given), 83.1%; under `CC(C(=O)O)N1C(=O)c2cccc3cccc1c23` (stereo not given), 91.2%.

With `O=C(CSc1nnc(Cc2ccccc2)n1-c1ccccc1)N1CCOCC1`, the viability was 87.4%. Under `CC(C)NS(=O)(=O)c1ccc(OCC(=O)Nc2ccc3c(c2)OCCO3)cc1` stands 86.3%. Regarding `CCOc1cc(/C=N/O)cc(Br)c1OC`, the viability was 90.1%. Under `CC(C)OCCCNc1nc2c(c(=O)n(Cc3ccccc3F)c(=O)n2C)n1C` stands 68.2%.

Regarding `CCCC(=O)Nc1cc(OCC)c(NC(=O)NC2CCCCC2)cc1OCC`, the viability is 128%. Under `O=C(c1ccco1)N1CCN(C(=O)C2c3ccccc3Oc3ccccc32)CC1` stands 99.4%; under `CCn1cc(NC(=O)Nc2ccc(OC)c(OC)c2)c(C(N)=O)n1`, 90.8%. As for `C#CCN1CC(C)/C(=N/O)CC1C` (stereo not given), the figure is 108%; as for `O=C(Nc1c(C(=O)N2CCCCC2)cnn1-c1ccccc1)c1ccco1`, 81.5%; as for `Cc1cccc(OCc2nnc(SCC(=O)N3CCN(C(=O)c4ccco4)CC3)n2C)c1C`, 112%. With `Cc1cc(Br)ccc1NC(=O)C1CCCO1` (stereo not given), the viability is 75.5%. As for `O=C(COC(=O)c1ccc2c(c1)OCCO2)NCc1ccccc1`, the figure is 91.5%; as for `Cc1cc(O)ccc1-c1cnc2ccccc2n1`, 92.4%; as for `CN(C)Cc1c(C#N)c2ccccc2n1C`, 99.7%.

As to `CCOC(=O)c1ccc(N2C(=O)CC(N3CC(C)OC(C)C3)C2=O)cc1` (stereo not given), the viability was 82.9%.

Turning to `COC(=O)[C@H](CCSC)NC(=O)Nc1ccc(OC)cc1`, the viability is 86.4%. With `Cn1c2c(c(=O)n(C)c1=O)CN(Cc1ccco1)CN2`, the viability is 83.8%. Under `Cc1ccc(S(=O)(=O)NCC(=O)OCC(=O)N2CCc3ccccc32)cc1` stands 75.8%; under `CCc1ccc(-c2nnn(Cc3nn[nH]n3)n2)cc1`, 112%; under `O=C1CCC(=O)N1CCOP1(=O)COc2ccccc2OC1`, 98.7%. Under `CCOC(=O)c1c(C)n(C)c2ccc(OC)c(NC(=O)CN3CCC4(CC3)OCCO4)c12` stands 88.1%; under `O=C(Nc1ccccc1N1CCN(C(=O)c2ccccc2)CC1)c1ccc2c(c1)OCO2`, 68%.

With `O=C(c1cccc(S(=O)(=O)N2CCOCC2)c1)N1CCOCC1`, the viability was 94.3%. On to `Cc1ccc(S(=O)(=O)NCc2nc3ccccc3c(=O)n2N)cc1`, for which the viability was 87.3%. Under `CN1CCN(S(=O)(=O)c2ccc(NC(=O)c3ccco3)cc2)CC1` stands 85.4%; under `COc1ccc(C2C(C#N)=C(N)Oc3n[nH]c(C)c32)cc1CN1CCN(c2ccc(F)cc2)CC1` (stereo not given), 67%; under `CC1(C)CC(=O)C(C2=NC(C)(C)Cc3ccccc32)=C(O)C1`, 99.5%. As for `O=C(NC(c1ccccc1)c1ccccc1)N1CCN(CCO)CC1`, the figure is 93%; as for `CCn1nc(NC(=O)c2ccco2)c2cc3ccc(C)cc3nc21`, 79.8%. For the compound `CCCC(NS(=O)(=O)c1ccc(OC)cc1)C(=O)O` (stereo not given), the viability was 97.5%. As to `CC(C)C(c1nnnn1CCc1ccccc1)N1CCN(C(=O)c2ccco2)CC1` (stereo not given), the viability was 102%. As for `O=c1[nH]c(-c2ccccc2)c(-c2ccccc2)[nH]1`, the figure is 96.3%.
